Assay [1] can be described thus: A549 cell viability effects, profiling panel, calcein-AM fluorescence, 48 h, basal (AID 1162). The note with it: higher = more signal.
The nature of assay [2]: adipocyte viability effects, profiling panel, cell-based, 3T3-L1 adipocytes, calcein-AM fluorescence, 48 h, basal (AID 1163). The note with it: 3T3-L1 adipocytes viability, higher = more signal.
Assay [3] can be described thus: HepG2 cell viability effects, profiling panel, calcein-AM fluorescence, 48 h, basal (AID 1164). The note with it: higher = more signal.
Assay [4] can be described thus: MM1S cell viability effects, profiling panel, calcein-AM fluorescence, 48 h, basal (AID 1165).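 Also: viability of MM1S multiple myeloma cells under basal unstimulated conditions.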 The note with it: higher = more signal.
Assay [5] is described as follows: basal RPMI8226 viability, no added stimulus, profiling panel, cell-based, calcein-AM fluorescence, 48 h, PK04 Diversity Set (AID 1166).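 Also: cells grown under basal conditions without added stimulus.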 Particulars: RPMI8226 myeloma viability, higher = more signal.
Assay [6] is described as follows: basal HepG2 mitochondrial membrane potential changes, profiling panel, cell-based, JC-1 fluorescence, 24 h, 100 nL compound (AID 1167). The note with it: higher = more signal.
The nature of assay [7]: basal 3T3-L1 adipocyte mitochondrial potential changes, profiling panel, cell-based, JC-1 fluorescence, 3T3-L1 adipocytes, 24 h, 100 nL compound (AID 1168). The note with it: JC-1 mitochondrial fluorescence, higher = more signal, called active from +8 up or from −8 down.
A short description of assay [8]: basal RPMI8226 mitochondrial membrane potential changes, profiling panel, cell-based, JC-1 fluorescence, 24 h, 100 nL compound (AID 1169). The note with it: RPMI8226 myeloma, JC-1 mitochondrial potential fluorescence, higher = more signal.
Assay [9] in a line: basal MM1S mitochondrial membrane potential changes, profiling panel, cell-based, JC-1 fluorescence, 24 h, 100 nL compound (AID 1170). The note with it: higher = more signal.
Assay [10] in a line: A549 lung cancer cell viability effects, profiling panel, resazurin fluorescence, 24 h, PK04 Diversity Set (AID 1171). Particulars: higher = more signal, called active from +8 up or from −8 down.

Activity calls are given as the source filed them.
Also: test concentration not given here.

Take `O=C1CS(=O)(=O)C(c2cccc([N+](=O)[O-])c2)N1c1ccccc1` (stereo not given): the z-score in assay [1] is 1.02; in assay [2], 0.116; in assay [3], 1.46; in [4], 0.637; in assay [5] it was 1.22; in [6] it was 1.24. The z-score is -0.662 (inactive) in assay [7], -0.141 in [8], 2.21 in assay [9] and 0.0249 (inactive) in [10].

Consider `C[N+](C)(C)CCCC[C@@H]1NC(=O)[C@@H]2C[C@H](C(=O)NCCCCCCN)[C@H](c3cccc(OCCO)c3)N2C1=O`, for which the z-score in [1] was -0.148; in [2] it was 1; in [3] it was 0.649; in assay [4] it was 0.651; in assay [5] it was -0.013; in [6] it was 0.746. For the same molecule, the z-score in [7] is -0.17 (inactive); in assay [8] it was -0.711; in assay [9], 0.246; in assay [10] it was -0.518 (inactive).

Regarding `COc1ccc([Si](C)(C)[C@H]2[C@H](CC(=O)N(CCO)Cc3ccccc3)O[C@@]3(C(=O)N(C)c4c(Br)cc(C)cc43)[C@@H]2C)cc1`, the z-score in assay [1] was -3.51; in assay [2], -0.346; in [3], -4.11; in [4], -2.75; in assay [5], -4.66; in assay [6] it was -2.26. Also, the z-score in assay [7] is 0.0268 (inactive); in assay [8] it was -1.07; in assay [9], -2.16; in assay [10], -1.02 (inactive).

For `CC(C)=C1C(=O)C(c2ccccc2)=C2CN3C(=O)N(CCc4ccccc4)C(=O)[C@]3(Cc3ccc(C(F)(F)F)cc3)[C@H]21`, the z-score in [1] is 0.549; in assay [2] it was 0.66; in [3], -0.232; in assay [4], -1.14; in assay [5] it was -1.16; in [6], -1.5. In addition, the z-score is -0.876 (inactive) in assay [7], -0.699 in assay [8], -0.746 in [9] and -0.327 (inactive) in assay [10].

In the case of `COc1ccc([Si](C)(C)[C@@H]2[C@@H](CC(=O)N(CCO)Cc3ccccc3)O[C@]3(C(=O)N(Cc4cccc(N5CCCCC5=O)c4)c4ccccc43)[C@H]2C)cc1`, the z-score in assay [1] is -1.2; in [2], 0.579; in [3] it was -2.56; in assay [4] it was -1.43; in [5], -3.89; in assay [6], 0.56. Further, the z-score in [7] is 1.15 (inactive); in [8], -0.654; in assay [9] it was -1.26; in assay [10], -1.6 (inactive).

As for `COCCOC(=O)N1C(=O)[C@@]2(c3cc(C#CC4=CCCCC4)ccc31)[C@H](c1ccccc1OCCO)N1[C@H](c3ccccc3)[C@H](c3ccccc3)OC(=O)[C@H]1[C@@H]2C(=O)NC[C@H](O)c1ccccc1`, the z-score in [1] is -1.86; in assay [2], 1.44; in [3], -0.529; in assay [4], -3.08; in [5], -3.9; in [6], 0.315. Further, the z-score is 2.5 (inactive) in assay [7], -0.817 in assay [8], -1.07 in [9] and -1.59 (inactive) in assay [10].

Regarding `COC(=O)[C@@]1(Cc2ccccc2)[C@H]2c3cc(C(=O)N4CCCC4)n(CCc4ccccn4)c3C[C@H]2CN1C(=O)c1ccccc1`, the z-score was -1.16 in assay [1]; 1.13 in assay [2]; -0.503 in assay [3]; -1.59 in [4]; -1.32 in assay [5]; 0.571 in assay [6]. For the same molecule, the z-score in assay [7] was 0.533 (inactive); in [8] it was -0.272; in [9], -0.618; in [10], 0.523 (inactive).

With `COCCOC(=O)N1C(=O)[C@@]2(c3cc(C#CCC(C(=O)OC)C(=O)OC)ccc31)[C@H](c1ccc(OCCO)cc1)N1[C@H](c3ccccc3)[C@H](c3ccccc3)OC(=O)[C@H]1[C@@H]2C(=O)N1CCc2cc(OC)c(OC)cc2C1`, the z-score in [1] was 1.05; in assay [2] it was -0.0617; in assay [3], 0.0859; in assay [4], -1.04; in [5], -0.467; in [6], 0.363. Further, the z-score in [7] was 1.37 (inactive); in assay [8], -0.262; in assay [9], -1.21; in assay [10] it was 0.0243 (inactive).

Take `O=C1NC(=O)C2C1C=CC(C(O)c1ccco1)N2Nc1ccc(Cl)cc1Cl` (stereo not given): the z-score is -0.396 in assay [1]; -0.792 in [2]; -1.16 in [3]; -1.57 in assay [4]; -0.941 in assay [5]; -1.96 in [6]. Further, the z-score was -0.298 (inactive) in assay [7], -0.977 in assay [8], -0.218 in [9] and -2.08 (inactive) in [10].

On to `CCCCC(O)C1C=CC2C(=O)N(C)C(=O)C2N1N(c1ccccc1)c1ccccc1` (stereo not given), for which the z-score in [1] was -0.646; in [2], -1.68; in [3], 0.821; in assay [4] it was -0.769; in [5], -0.938; in assay [6], -1.19. The z-score in assay [7] was -1.3 (inactive); in assay [8], -0.198; in assay [9], -0.497; in assay [10], -0.7 (inactive).

Take `C=CCN1Cc2ccccc2[C@@H]2OC(c3ccc(OCCCO)cc3)=N[C@]2(CC=C)C1=O`: the z-score in [1] was -0.546; in [2], 1.44; in assay [3] it was 0.274; in assay [4], -2.62; in assay [5], -2.83; in assay [6], 0.752. The z-score was 0.0517 (inactive) in assay [7], -1.09 in assay [8], 0.278 in assay [9] and 0.0576 (inactive) in assay [10].

On to `COCCOC(=O)N1C(=O)[C@@]2(c3cc(C#CCNC(N)=O)ccc31)[C@H](C(N)=O)[C@H]1C(=O)O[C@H](c3ccccc3)[C@H](c3ccccc3)N1[C@@H]2c1ccccc1OCCO`, for which the z-score in [1] was 0.533; in assay [2] it was 0.0371; in [3], -0.362; in assay [4] it was -1.24; in assay [5], 0.458; in [6], -2.02. Moreover, the z-score in assay [7] is -0.278 (inactive); in assay [8] it was -0.159; in assay [9] it was 0.244; in [10], 0.291 (inactive).

As for `COc1ccc(C(=O)Nc2ccc(CN3C(=O)[C@]4(O[C@H](CC(=O)N5Cc6ccccc6C[C@H]5CO)[C@@H]([Si](C)(C)c5ccc(OC)cc5)[C@@H]4C)c4ccccc43)cc2)cc1`, the z-score is -0.513 in assay [1]; 1.56 in assay [2]; 0.349 in [3]; -1.6 in assay [4]; -0.786 in [5]; 0.705 in [6]. Moreover, the z-score was -0.212 (inactive) in [7], -0.7 in assay [8], -0.911 in [9] and -1.96 (inactive) in [10].

On to `CCCCC(CC)C(O)C1C=CC2C(=O)N(c3ccccc3)C(=O)C2N1Nc1ccccc1F` (stereo not given), for which the z-score in assay [1] was 0.389; in assay [2], -0.21; in assay [3] it was -0.553; in assay [4], 0.566; in [5] it was 0.203; in [6] it was -0.639. For the same molecule, the z-score in [7] was -0.511 (inactive); in [8], 0.51; in assay [9] it was -0.775; in assay [10] it was 0.653 (inactive).

Consider `N#Cc1ccc(NN2C(C(O)c3ccc(Br)cc3)C=CC3C(=O)N(c4ccccc4)C(=O)C32)cc1` (stereo not given), for which the z-score in assay [1] is 0.647; in assay [2] it was 0.0175; in [3], 1.11; in [4], -0.615; in [5] it was 0.201; in assay [6], -0.574. Besides, the z-score in assay [7] was 0.507 (inactive); in assay [8], 0.244; in assay [9] it was 0.0172; in assay [10], -0.421 (inactive).

Take `COc1ccc([Si](C)(C)[C@@H]2[C@@H](CC(=O)N3Cc4ccccc4C[C@H]3CO)O[C@]3(C(=O)N(Cc4ccc(N5C(=O)c6cccc7cccc5c67)cc4)c4ccccc43)[C@H]2C)cc1`: the z-score in assay [1] is 0.396; in assay [2], 0.885; in assay [3], 0.355; in assay [4], -2.78; in [5], -0.705; in assay [6] it was 1.15. In addition, the z-score in assay [7] is -0.0452 (inactive); in assay [8], -0.0572; in assay [9], 0.893; in [10], -0.787 (inactive).

Values taken from PubChem BioAssay.
